# From article PMC5540273 (PLoS ONE, 2017)
# Columns and labels:
# Conditions in all cases: concentration: 1 μM,replicates: in singlicate; n = 1
# [1] = test system: T1, PCTK2
# T1 construct: gene CDK17
# [2] = test system: T2, PCTK3
# T2 construct: gene CDK18
# [3] = test system: PDGFRA
# [4] = test system: PDGFRB
# [5] = test system: PDPK1
# [6] = test system: PFTAIRE2
# [7] = test system: T3, PFTK1
# T3 construct: gene CDK14
# [8] = test system: PHKG1
# [9] = test system: PHKG2
# [10] = test system: PIK3C2B
# 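Further: KINOMEscan kinase panel screen.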
smiles,measurement,setting,value
CN(c1ccc2c(c1)nc(NCc1ccc(F)cc1)n2C)c1ccnc(Nc2ccc(CS(C)(=O)=O)cc2)n1.Cl [GW813244],%Inh,[1],0%
same,%Inh,[2],0%
same,%Inh,[3],99%
same,%Inh,[4],100%
same,%Inh,[5],0%
same,%Inh,[6],14%
same,%Inh,[7],0%
same,%Inh,[8],0%
same,%Inh,[9],0%
same,%Inh,[10],0%
C[C@@H]1CNc2c(sc3ccc4nc(-c5ccc(O)cc5)ccc4c23)C(=O)N1,%Inh,[1],0%
same,%Inh,[2],4%
same,%Inh,[3],42%
same,%Inh,[4],56%
same,%Inh,[5],0%
same,%Inh,[6],18%
same,%Inh,[7],8%
same,%Inh,[8],31%
same,%Inh,[9],0%
same,%Inh,[10],16%
O=C(NCC1CC1)c1ccc(-c2cc(C(=O)NC3CC3)ccc2F)cc1 [GW810445],%Inh,[1],0%
same,%Inh,[2],0%
same,%Inh,[3],0%
same,%Inh,[4],0%
same,%Inh,[5],0%
same,%Inh,[6],0%
same,%Inh,[7],0%
same,%Inh,[8],0%
same,%Inh,[9],0%
same,%Inh,[10],0%
O=C(Nc1cccc(Oc2ccc3nccn3n2)c1)Nc1cccc(C(F)(F)F)c1,%Inh,[1],0%
same,%Inh,[2],8%
same,%Inh,[3],99.8%
same,%Inh,[4],100%
same,%Inh,[5],0%
same,%Inh,[6],0%
same,%Inh,[7],1%
same,%Inh,[8],14%
same,%Inh,[9],0%
same,%Inh,[10],12%
COc1cccc(C2=C(Nc3cccc(Cl)c3)C(=O)NC2=O)c1 [SB-341556],%Inh,[1],0%
same,%Inh,[2],6%
same,%Inh,[3],0%
same,%Inh,[4],17%
same,%Inh,[5],0%
same,%Inh,[6],8%
same,%Inh,[7],0%
same,%Inh,[8],0%
same,%Inh,[9],0%
same,%Inh,[10],0%
Cn1ccc2ncnc(Oc3ccc(NC(=O)Nc4cncc(C(F)(F)F)c4)c(Cl)c3)c21,%Inh,[1],0%
same,%Inh,[2],0%
same,%Inh,[3],98.2%
same,%Inh,[4],100%
same,%Inh,[5],26%
same,%Inh,[6],0%
same,%Inh,[7],0%
same,%Inh,[8],0%
same,%Inh,[9],9%
same,%Inh,[10],0%
Nc1nccc(-c2ccc3c(N)n[nH]c3c2)n1 [GSK1034945],%Inh,[1],0%
same,%Inh,[2],10%
same,%Inh,[3],0%
same,%Inh,[4],17%
same,%Inh,[5],34%
same,%Inh,[6],15%
same,%Inh,[7],10%
same,%Inh,[8],5%
same,%Inh,[9],13%
same,%Inh,[10],0%
